Only some compounds are listed: those with a hit (about 0.9% of all), similar ones and a draw of the others.
phage Ecoli inh: E. coli growth loss with phage present | growth absorbance | inhibition, % at 11.9 µM | 360,000 tested, 0.26% active | AID 651602; in the data active = inhibition above about 11%
AddAB inh: less growth of phage-infected E. coli with AddAB. 330,000 tested, 0.29% active. E. coli expressing H. pylori AddAB, absorbance growth. inhibition, % at 11.9 µM; in the data active = inhibition above about 12%;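 note: 0% = vehicle wells of infected cells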
Tat export inh: inhibitors of E. coli Tat protein transport. E. coli MC4100 TorA-mCherry Tat export, fluorescence. inhibition, % at 10 µM. 340,000 tested, 0.036% active. AID 488895;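 active = mean replicate inhibition at least 50% and at least half of replicates individually reaching 50%; inconclusive = only one of the two criteria met; inactive = neither criterion met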;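 note: exported cargo escapes ClpAP degradation while cytoplasmic cargo is degraded and loses fluorescence; 0% = median of neutral control wells and 100% = median of NaSCN control wells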
E coli growth-1: blocks Escherichia coli growth | OD600, 23 h; stronger effect = lower value | OD600 absorbance (no concentration beside the values) | 330,000 tested, 0.21% active | AID 1053175;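 active = OD600 absorbance below the run mean of sample wells minus 3.6 SD, in any replicate, cut at about 0.56 in these data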
E coli growth-2: counter-screen for AddAB inhibitors: E. coli growth inhibition; E. coli V3065 growth, OD600 absorbance, 18 h; inhibition, % at 11.9 µM; 330,000 tested, 0.27% active; AID 449728;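 active = inhibition above the campaign's mean inhibition across all tested compounds plus 3 SD, cut at about 9.9% in these data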;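 note: uninfected addAB+ strain grown without phage in ampicillin broth; 0% = DMSO wells and 100% = ciprofloxacin 0.95 µg/ml wells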
Calb FLC: affects C. albicans growth with fluconazole | C. albicans CaCi-2 (fluconazole-resistant clinical isolate) + fluconazole, Alamar Blue growth, 48 h | 300,000 tested, 0.57% active | growth inhibition, % (no concentration beside the values) | AID 1979;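 active = growth inhibition above about 58% in most replicates, limit read from the data, passing the limit was not always enough; inconclusive = exactly half the replicates above a set limit; inactive = most replicates below a set limit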;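 note: all wells also contain fluconazole at 8 µg/ml as a sub-toxic cotreatment; 0% = median of DMSO wells and 100% = median of geldanamycin control wells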
* = called active by the depositor; ? = inconclusive; . = no result shown.

SMILES | phage Ecoli inh | AddAB inh | Tat export inh | E coli growth-1 | E coli growth-2 | Calb FLC
CCc1ccccc1NC(=S)NNC(=O)c1ccccc1Cl | 1.3 | -0.5 | -6.3 | 0.718 | 3.0 | 102.9*
CCCOCc1ccc(O)c2ncccc12 | -1.5 | -2.4 | -1.5 | 0.679 | -7.8 | 89.9*
CCCOC(c1ccccc1)(c1ccc(C(F)(F)F)cc1)C(Oc1nc(C)cc(C)n1)C(=O)O (stereo not drawn) | 4.4 | 0.4 | 9.0 | 0.656 | -2.3 | 79.5*
COc1ccc(C(=O)NC(=S)NNC(=O)c2ccccc2C)cc1 | -0.7 | -2.7 | -10.2 | 0.677 | -5.1 | 100.8*
CN(C)c1ccc(/C=C/c2cccc[n+]2[O-])cc1 | 2.2 | 1.1 | -7.9 | . | 1.4 | 4.4
O=C(Nc1ccccc1F)c1ccc2ncsc2c1 | 1.8 | 0.3 | 18.8 | 0.593 | -2.6 | 105.3*
Cc1onc(-c2ccccc2)c1C(=O)OCC(=O)Nc1ccccc1 | 2.9 | . | 2.2 | 0.691 | . | .
C(=NNc1nc(-c2ccccc2)cs1)c1cccnc1 | . | . | . | 0.629 | . | .
COc1ccc(-n2cccc2/C=C2\C(=N)N3N=C(C(C)C)SC3=NC2=O)cc1 | 3.5 | -0.8 | 5.8 | . | -0.9 | 98.2*
CC(C)(C)OC(=O)NCC(=O)Oc1cc2oc(=O)cc(-c3ccccc3)c2cc1Cl | 3.3 | 3.8 | -15.2 | 0.653 | 0.9 | 49.9
Cc1cc(C)n(-c2nc3ccccc3c(=O)n2OCC#N)n1 | -0.2 | . | 10.0 | 0.619 | . | 81.1*
Cc1ccccc1NC1=C/C(=N\S(=O)(=O)c2ccc(C(=O)O)cc2)c2ccccc2C1=O | 6.0 | 10.6 | -16.4 | 0.641 | 4.4 | 31.5
Cc1nc2ccccc2c(=O)n1N=Cc1ccc(O)cc1O | . | . | . | 0.68 | . | .
Cn1nnnc1SCC1=C(C(=O)O)N2C(=O)C(NC(=O)Cn3nc(C(F)F)cc3C3CC3)C2SC1 (stereo not drawn) | 9.3 | 0.0 | -2.3 | 0.487* | 1.9 | ?
CCc1ccccc1NC(=S)N1CCCCCC1 | 1.7 | . | -4.8 | 0.726 | . | 116.7*
O=[N+]([O-])c1ccc(-c2cccnc2)cc1 | 4.4 | . | -8.2 | 0.525* | . | .
COc1cc(C=NNC(=O)c2ccncc2)ccc1OCc1cnc(Cl)s1 | . | . | . | 0.637 | . | .
COc1ccc(OC)c(NC(=O)c2c3c(nc4ccccc24)CCC3)c1 | . | 0.1 | -7.3 | 0.724 | -0.3 | 65.8*
O=C(Nc1ccc(F)cc1F)c1ccc2ncsc2c1 | 1.3 | 0.7 | 0.6 | 0.656 | -0.2 | -13.8
O=C(Nc1oc2ccccc2c(=O)c1-c1ccccc1)c1ccco1 | -2.5 | . | . | . | . | .
Cc1cc(=O)[nH]c(SCC(=O)O)c1C#N | 2.4 | 2.4 | 2.0 | 0.705 | 0.0 | 8.8
Cc1cccc(OCc2n(CC(=O)OC3CC(C)CCC3C(C)C)c3ccccc3[n+]2C)c1 (stereo not drawn) | . | -1.0 | 36.8 | . | 3.9 | 102.1*
COc1cc(C(=O)NC2CCN(Cc3nnnn3Cc3ccc(F)cc3)CC2)cc(OC)c1OC | 8.1 | 2.9 | -11.2 | 0.719 | -0.5 | 11.5
CSCCCc1cn(C(CO)C(=O)NCCCCCCCCCCC(=O)N2CCNCC2)nn1 (stereo not drawn) | . | . | . | 0.683 | . | .
C=CC[n+]1ccc(/C=C2\C=Cc3cc(C)ccc3N2CC)c2ccccc21 | . | . | -172.9 | 0.435* | . | .
SMILES | phage Ecoli inh | AddAB inh | Tat export inh | E coli growth-1 | E coli growth-2 | Calb FLC
O=C(Nc1nnc(N2CCCCCC2)s1)c1cc(-c2ccc(Br)cc2)on1 | 0.5 | 1.3 | 8.6 | 0.756 | 2.6 | 6.4
CC1(CCc2ccccc2)NC(=O)N(CC(=O)Nc2ccc3c(c2)OCCO3)C1=O (stereo not drawn) | 2.6 | -0.2 | -0.4 | 0.68 | -1.3 | 110.0*
Oc1ccc(-c2nc(-c3ccc(F)cc3)c(-c3ccncc3)[nH]2)cc1 | 3.3 | 0.1 | -13.0 | 0.318* | 1.0 | .
C=Cc1ncc(OC)c2c1[nH]c1ccccc12 | . | 2.9 | -0.3 | 0.49* | 2.3 | -9.6
O=[N+]([O-])c1ccc(-[n+]2ccc3ccccc3c2)c([N+](=O)[O-])c1 | 3.5 | 5.0 | -0.6 | 0.446* | 1.9 | 41.5
COC(=O)C(Cc1ccccc1)N(C)S(=O)(=O)c1cccc(S(=O)(=O)N(C)C(Cc2ccccc2)C(=O)OC)c1 (stereo not drawn) | . | . | . | 0.722 | . | .
N#CC(=Cc1ccc(N2CCCCC2)o1)C(=O)Nc1ccc2ccccc2c1 | . | . | . | 0.789 | . | .
O=C(Oc1cc2oc(=O)cc(-c3ccccc3)c2cc1Cl)C1CCCCC1 | 1.1 | 2.6 | -3.7 | 0.747 | -1.9 | 76.8*
COc1nccnc1NS(=O)(=O)c1ccc(N=Cc2c(C)[nH]n(-c3ccccc3)c2=O)cc1 | 5.5 | 5.6 | 1.0 | 0.613 | 3.9 | -0.5
O=C(NC(=S)NNC(=O)c1ccc(Cl)cc1Cl)c1cccnc1 | -3.9 | -0.8 | -5.5 | 0.616 | -0.9 | 0.3
O=C(NN=Cc1ccc([N+](=O)[O-])o1)c1ccc(O)cc1 | . | . | . | 0.405* | . | .
C/C(=N\NC(=O)c1cccc2ccccc12)c1ccccn1 | -6.7 | . | 7.6 | . | . | -3.2
O=C(NCCCn1ccnc1)c1ccc(Cl)c(Cl)c1 | 0.7 | 1.2 | 3.1 | 0.603 | 0.9 | -0.3
Cc1ccc(NC(=S)Nn2cnnc2)c(C)c1 | 1.7 | . | 6.3 | . | . | 82.3*
CC(=NNC(=O)Cc1ccc(Cl)cc1)c1ccccn1 | . | . | . | 0.597 | . | .
Cc1ccc(C(=O)Nc2ccc3ccccc3n2)cc1 | 1.5 | 3.8 | -4.3 | 0.664 | -1.3 | -12.0
CCOC(=O)c1c(-c2ccc(-c3ccccc3)cc2)csc1NC(=O)CNCCN(C)C | -2.7 | -5.9 | 13.4 | 0.413* | -3.4 | 4.0
N=c1n(Cc2ccccc2)c2ccccc2n1CC(O)COc1ccc(Cl)cc1Cl (stereo not drawn) | 5.1 | . | 2.8 | 0.504* | . | ?
BrC(=C\c1ccccc1)/C=N/n1cnnc1 | 4.2 | . | -17.2 | . | . | 86.2*
CNS(=O)(=O)c1ccc(NC(=O)Nc2cccc(F)c2)cc1 | 5.3 | 9.8 | -7.1 | 0.511* | 7.4 | -9.5
N/C(=N\OC(=O)N1c2ccccc2Sc2ccccc21)c1ccccc1 | 2.9 | 3.8 | 1.6 | 0.639 | -0.9 | 94.2*
O=C(NC1C2CC3CC(C2)CC1C3)c1ccc2c(c1)OCO2 (stereo not drawn) | -2.9 | 2.9 | 4.8 | 0.664 | -1.2 | -21.6
CCCOc1ccc(C=NO)cc1 | . | . | . | 0.687 | . | .
O=C(Nc1cccc2ccccc12)c1ccc([N+](=O)[O-])o1 | 3.1 | 4.9 | -13.2 | 0.624 | 7.9 | 86.2*
COC(=O)c1cccc(C23CC4(C2)C(CN(Cc2ccc(C(F)(F)F)cc2)C4c2ccccc2)C3c2ccc(Cl)nc2)c1 (stereo not drawn) | . | . | . | 0.746 | . | .
SMILES | phage Ecoli inh | AddAB inh | Tat export inh | E coli growth-1 | E coli growth-2 | Calb FLC
Cc1nn(CC(=O)NC2C(=O)N3C(C(=O)O)=C(CSc4nnnn4C)CSC23)cc1Br (stereo not drawn) | 5.1 | 0.1 | -11.2 | 0.461* | 1.2 | 19.2
COc1cc([N+](=O)[O-])cc(/C=N/NC(=O)c2ccc(NC(=O)c3ccc(C)cc3)cc2)c1O | 6.7 | . | 0.1 | . | . | 101.8*
CCCCNC(=O)O[C@@H]1C[C@H]2CCCC(=O)N3CC[C@@H](C1)[C@@H]23 | 2.4 | 0.7 | -8.4 | . | -2.1 | -9.2
CCn1cc(C(=O)O)c(=O)c2cc(OC)ccc21 | -0.9 | 9.6 | -1.0 | 0.526* | 3.4 | -2.1
Cc1ccc2occ(/C=N/NC(=O)c3ccccc3O)c(=O)c2c1 | 5.2 | 10.1 | -2.5 | . | 7.8 | 78.8*
CN(Cc1nc(Cc2ccccc2F)no1)CC1(N2CCOCC2)CCCCC1 | 2.5 | 4.3 | 8.6 | 0.652 | -1.6 | 2.0
O=C(CSc1nnc(SCc2ccccc2)s1)NN=Cc1ccc(C(=O)O)cc1 | . | . | . | 0.73 | . | .
Cc1ccc(C=NNC(=O)c2ccc(Cn3cc(Br)c([N+](=O)[O-])n3)o2)o1 | . | . | . | 0.665 | . | .
